Reference: PubChem BioAssay AID493185 (National Center for Advancing Translational Sciences (NCATS), 2011)
A number with no mark means an inactive call. Active and inactive are the calls of the source. Calls come from the whole dose curve; as a rule, active = well fitted activation curve with a large enough effect; inconclusive = small, poorly fitted or top-dose-only effect; inactive = no such curve, though single readings can be large or run the other way.

experiment: Counterscreen for Identifying a Potential Treatment of Ataxia-Telangiectasia: Hit Validation; settings: cell-free AlphaLISA/AlphaScreen artifact counterscreen, PBS only, no cells; series mostly up to 76.9 µM; activation: at the top concentration; for activation: 0% is about no effect
Text: NIH Chemical Genomics Center [NCGC]
NIH Molecular Libraries Probe Centers Network [MLPCN]
Assay Submitter (PI): Wei Zheng and Yosef Shiloh
Ataxia-telangiectasia (A-T) is a devastating and progressive disease for which, there is no cure. Although A-T is a multisystem disease, it is stereotyped characterized by its neurological symptoms such as truncal ataxia, due to cerebellar cortical degeneration of the Purkinje and granule cells. Other symptoms of A-T are telangiectasias (dilated blood vessels), primary immunodeficiency, marked sensitivity to ionizing radiation (IR), chromosomal instability and predisposition to cancer.
The underlying genetic cause of A-T is null mutations in the ATM (A-T mutated) gene. ATM is a nuclear serine/threonine kinase that functions as a master regulator of the cellular responses to double strand breaks (DSBs) in the DNA. Upon activation by DSBs, ATM phosphorylates a plethora of downstream targets, including KAP-1 on […]. KAP-1 phosphorylation occurs shortly in response to DSBs and mediates global chromatin relaxation, which facilitates DSB repair. To screen for small molecules that will compensate for the loss of ATM in cells derived from A-T patients, we monitored KAP-1 phosphorylation as a readout for ATM-like activity using an AlphaLISA assay.
3. Library compounds, 23 nl, 76.7 - 0.61uM dilution series final concentration
4. Incubation, 60 min, 37C, 5% CO2, 95% humidity
6. Incubation, 30 min, 37C, 5% CO2, 95% humidity
7. Reagent, 1 ul, Premixed detection reagents and lysis buffer
8. Reagent, 1 ul, 0.6% Antifoam A
9. Incubation, 6 hr, 25C, 95% humidity
10. Readout, EnVision, EnVision plate reader. AlphaScreen 1536-well protocol
PBS was dispensed into medium-binding white solid-bottom tissue culture treated Kalypsys plates with a Multidrop dispenser. Detection reagent and lysis buffer was 3.75nM Rab-a-pKAP1 antibody bound to 75 ng/ul AlphaScreen SA donor bead, 3.75 nM Biot-M-a-KAP1 antibody bound to AlphaLISA protein A acceptor bead, 0.5x protease inhibitor cocktail and 0.25x PerkinElmer lysis buffer. EnVision protocol for 1536-well AlphaScreen read (30ms excitation, 100ms read), about 10 min/plate. This assay is similar to the primary screen but is without cells. It aims to identify artifacts of the assay platform and unspecific hits.
Potency is the fitted concentration of half-maximal effect.

| SMILES | activation [%] | Potency |
| --- | --- | --- |
| COC(=O)C1=C(c2ccc(OCc3ccccc3)cc2)C[C@@H]2CC[C@H]1N2C(=O)NCc1cccc(C(F)(F)F)c1 | 17.7 |  |
| CCN(CC)S(=O)(=O)c1ccc(C(=O)NC2CN3CCC2CC3)cc1 (stereo not given) | -5.26 |  |
| C/C=C/c1ccc2c(c1)OCO2 | -4.92 |  |
| CCN1C(=O)N(CC)C(=O)C2(Cc3ccccc3N3CCN(c4ccccc4)CC32)C1=O (stereo not given) | -4.1 |  |
| CCCCn1c(O)c(C(=O)/C=C/c2c[nH]c3ccccc23)c(=O)[nH]c1=O | -9.23 |  |
| O=C1Nc2ccccc2C1Cc1nc2ccccc2c(=O)n1-c1ccccc1 (stereo not given) | -12.3 |  |
| CC(C)c1ccc(-n2c(O)c(C=NC(CCS(C)=O)C(=O)O)c(=O)[nH]c2=S)cc1 (stereo not given) | -12.3 |  |
| CN1CCN(c2ccc([N+](=O)[O-])c3no[n+]([O-])c23)CC1 | -7.38 |  |
| Cc1cccc(N2C(=O)NC(=O)/C(=C\C=C\c3ccco3)C2=O)c1 | -38.5 |  |
| CN1CCCC(C(O)(c2ccccc2)c2ccccc2)C1 (stereo not given) | -26.9 |  |
| Cc1cc(O)c2c(c1)C(=O)C13C(=C2O)C(=O)[C@H]2[C@@H](O)[C@@H]1[C@H]1[C@H](O)[C@@H]3C(=O)C3=C(O)c4c(O)cc(C)cc4C(=O)C312 (stereo not given in full) |  | 7.33 µM (active) |
| Cc1ccc(C)c(NP(=O)(Oc2ccccc2)Oc2ccccc2)c1 | -6.77 |  |
| CC1(C)C[C@H]2C=C(C=O)[C@]3(C=O)C[C@]3(C)[C@H]2C1 | -6.15 |  |
| Cc1nc2ccccc2c(=O)n1-c1ccc(F)cc1F | 2.46 |  |
| CCc1ccc(N2C(=O)NC(=O)/C(=C\C=C\c3ccco3)C2=O)cc1 | -6.15 |  |
| CCN(CC)S(=O)(=O)c1cccc(N=Nc2c(O)n(CC)c(=S)n(CC)c2=O)c1 | -12.3 |  |
| O=C(c1cccnc1)C1CCCN(Cc2nc(-c3cnccn3)no2)C1 (stereo not given) | -21.5 |  |
| Cc1ccc(-n2c(O)c(C=NCC3CCCO3)c(=O)[nH]c2=O)c(C)c1 (stereo not given) | 0 |  |
| CCCCC(=O)N/N=C/c1c(O)n(CCC2=CCCCC2)c(=O)[nH]c1=O | -8.2 |  |
| CC(=O)OC1CC[C@]2(C#N)[C@H]3CC[C@]4(C)[C@H](C5C=CC(=O)O5)CCC4(O)C3CCC2(O)C1 (stereo not given in full) | 4.51 |  |
